The record followed here is PubChem BioAssay AID1224864 (Chung Lab, Department of Pediatrics, Emory University, 2016).

The whole screen tested about 2,000 compounds, of which about 20 (1%) were called active. This is one part of a sample in which actives are shown more often than they occur. How the calls were made is not given here. Residues, ends and D or L forms follow the SMILES beside them. *: point of attachment. Boc = CC(C)(C)OC(=O)*

The target of this assay is Cystic fibrosis transmembrane conductance regulator (Homo sapiens) (UniProt P13569). Put plainly: F508del-CFTR plasma membrane relocalization enhancers – imaging, HeLa, high-content microscopy, immunofluorescence, primary screen (AID 1224864).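 Further: HeLa cells stably expressing F508del-CFTR stained with 3G11 antibody against NBD1.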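 On plasma membrane CFTR intensity: mean immunofluorescence in a thin cell-margin band taken as plasma membrane.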 The note with it: PM immunofluorescence imaging, 24 h, at 10 µM, stronger effect = higher value, relative to vehicle wells set at 100; total CFTR intensity: measured here: total cellular F508del-CFTR signal.
Chain of Cystic fibrosis transmembrane conductance regulator (Homo sapiens) (P13569 whole entry, looked up, stated change not applied): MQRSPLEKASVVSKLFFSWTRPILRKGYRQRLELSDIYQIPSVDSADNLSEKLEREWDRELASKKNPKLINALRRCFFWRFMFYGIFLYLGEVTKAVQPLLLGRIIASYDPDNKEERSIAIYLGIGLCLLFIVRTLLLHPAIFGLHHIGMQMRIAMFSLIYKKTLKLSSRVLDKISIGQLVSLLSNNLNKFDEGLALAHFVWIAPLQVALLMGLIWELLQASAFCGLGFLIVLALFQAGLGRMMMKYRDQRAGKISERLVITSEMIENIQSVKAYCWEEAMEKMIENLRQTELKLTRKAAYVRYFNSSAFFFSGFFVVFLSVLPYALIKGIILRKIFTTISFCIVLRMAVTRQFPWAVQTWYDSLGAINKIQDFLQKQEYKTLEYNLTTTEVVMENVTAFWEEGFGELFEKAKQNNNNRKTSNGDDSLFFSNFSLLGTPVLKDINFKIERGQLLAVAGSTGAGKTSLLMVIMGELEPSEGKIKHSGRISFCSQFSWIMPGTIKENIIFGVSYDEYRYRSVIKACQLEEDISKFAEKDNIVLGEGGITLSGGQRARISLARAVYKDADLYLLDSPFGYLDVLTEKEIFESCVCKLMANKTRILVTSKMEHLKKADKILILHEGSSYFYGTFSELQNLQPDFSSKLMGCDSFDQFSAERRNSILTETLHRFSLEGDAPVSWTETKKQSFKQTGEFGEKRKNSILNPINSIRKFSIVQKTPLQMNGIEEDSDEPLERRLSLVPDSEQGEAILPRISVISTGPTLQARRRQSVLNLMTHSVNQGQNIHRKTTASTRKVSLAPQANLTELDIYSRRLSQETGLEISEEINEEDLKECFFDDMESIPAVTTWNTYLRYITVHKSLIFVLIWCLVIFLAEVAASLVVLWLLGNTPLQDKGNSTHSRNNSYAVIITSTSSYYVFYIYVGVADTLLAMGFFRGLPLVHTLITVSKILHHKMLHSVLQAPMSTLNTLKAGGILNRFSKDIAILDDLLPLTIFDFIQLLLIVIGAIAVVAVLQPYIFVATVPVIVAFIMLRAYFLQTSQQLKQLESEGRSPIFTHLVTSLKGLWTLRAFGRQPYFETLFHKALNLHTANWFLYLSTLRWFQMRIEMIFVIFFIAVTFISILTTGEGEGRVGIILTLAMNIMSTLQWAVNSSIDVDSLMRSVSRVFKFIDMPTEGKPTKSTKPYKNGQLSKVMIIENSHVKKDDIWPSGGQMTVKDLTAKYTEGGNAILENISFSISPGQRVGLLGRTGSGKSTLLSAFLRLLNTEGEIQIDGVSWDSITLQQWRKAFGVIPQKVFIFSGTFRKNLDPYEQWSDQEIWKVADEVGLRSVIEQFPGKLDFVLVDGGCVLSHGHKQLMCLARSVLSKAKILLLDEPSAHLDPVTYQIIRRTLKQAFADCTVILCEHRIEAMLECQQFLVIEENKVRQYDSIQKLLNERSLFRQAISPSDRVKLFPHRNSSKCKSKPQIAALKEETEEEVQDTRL
On to `Cc1cc(/C=N/O)c(C)n1-c1ccc(Br)cc1`, for which the plasma membrane CFTR intensity was 78% (inactive) and the total CFTR intensity is 82%.

As for `CCN(CC)CCCNC(=O)C1c2ccccc2Oc2ccccc21`, the plasma membrane CFTR intensity is 84% (inactive) and the total CFTR intensity is 85%.

In the case of `O=C(NC(Nc1ccccn1)C(Cl)(Cl)Cl)c1ccccc1` (stereo unspecified), the plasma membrane CFTR intensity was 84% (inactive) and the total CFTR intensity is 85%.

With `CC1=CC(C)(C)N2C(=O)C3(NCCc4c3[nH]c3ccccc43)c3cc(C)cc1c32` (stereo unspecified), the plasma membrane CFTR intensity is 108% (active) and the total CFTR intensity turned out to be 129%.

As for `CCN(CC)CCOC(=O)C1(C2CCCCC2)CCCCC1`, the plasma membrane CFTR intensity is 120% (active) and the total CFTR intensity worked out at 123%.

Turning to `O=C(CCC1CCCN(C(=O)c2ccsc2)C1)NCc1ccc(F)c(F)c1` (stereo unspecified), the plasma membrane CFTR intensity was 81% (inactive) and the total CFTR intensity is 83%.

Take `CCOC(=O)c1ccc(NC(=S)NCCc2ccccc2F)cc1`: the plasma membrane CFTR intensity was 81% (inactive) and the total CFTR intensity was determined as 78%.

Turning to `CC(C)(CO)CNC(=O)CC1C(=O)NCCN1CC(c1ccccc1)c1ccccc1` (stereo unspecified), the plasma membrane CFTR intensity was 85% (inactive) and the total CFTR intensity came to 89%.

For `O=C1CC(c2ccc(OCCCCCOc3ccc(C4CC(=O)NC4=O)cc3)cc2)C(=O)N1` (stereo unspecified), the plasma membrane CFTR intensity was 96% (inactive) and the total CFTR intensity turned out to be 95%.

Take `CCOc1ccc(C(=O)NC(C)C2COc3ccccc3O2)cc1` (stereo unspecified): the plasma membrane CFTR intensity is 82% (inactive) and the total CFTR intensity turned out to be 80%.

In the case of `Cn1c(=O)[nH]c(=O)c2c1nc(Br)n2CCCO`, the plasma membrane CFTR intensity was 81% (inactive) and the total CFTR intensity was 84%.

Consider `COc1ccc2c(CC(=O)NCC3CCC(C(=O)O)CC3)cc(=O)oc2c1` (stereo unspecified), for which the plasma membrane CFTR intensity is 92% (inactive) and the total CFTR intensity stood at 94%.

`C[C@H]1O[C@H]1P(=O)(O)O`: the plasma membrane CFTR intensity is 103% (inactive) and the total CFTR intensity worked out at 108%.

Turning to `CC(=O)[C@H]1CC[C@H]2[C@@H]3CCC4=CC(=O)CC[C@]4(C)[C@H]3CC[C@]12C`, the plasma membrane CFTR intensity is 81% (inactive) and the total CFTR intensity is 85%.

Consider `C#C[C@]1(O)CC[C@H]2[C@@H]3CCc4cc(OC)ccc4[C@H]3CC[C@@]21C`, for which the plasma membrane CFTR intensity is 133% (active) and the total CFTR intensity amounted to 141%.

Take `CCOC(=O)c1oc2cc(OCC(N)=O)ccc2c(=O)c1-c1ccc(OC)c(OC)c1`: the plasma membrane CFTR intensity is 82% (inactive) and the total CFTR intensity came out at 82%.

For the molecule `CCCC1O[C@@H]2C[C@H]3[C@@H]4CCC5=CC(=O)C=C[C@]5(C)[C@H]4[C@@H](O)C[C@]3(C)[C@]2(C(=O)CO)O1` (stereo partly specified), the plasma membrane CFTR intensity was 123% (active) and the total CFTR intensity came to 137%.

In the case of `O=C(c1ccco1)N(CCC(c1ccccc1)c1ccco1)Cc1ccco1` (stereo unspecified), the plasma membrane CFTR intensity is 99% (inactive) and the total CFTR intensity was 101%.

Turning to `COc1ccc(C2C(C(=O)c3ccco3)=C(O)C(=O)N2CC2CCCO2)cc1` (stereo unspecified), the plasma membrane CFTR intensity is 79% (inactive) and the total CFTR intensity stood at 83%.

With `CC(C)(C)OC(=O)N1CCCC1C(=O)NC(Cc1ccccc1)C(=O)O` (stereo not drawn) (Boc-Pro-Phe-OH; configuration not given here), the plasma membrane CFTR intensity was 96% (inactive) and the total CFTR intensity is 102%.

In the case of `CC(=O)OCC(=O)[C@@]1(O)CC[C@H]2[C@@H]3CCC4=CC(=O)C=C[C@]4(C)[C@H]3[C@@H](O)C[C@@]21C`, the plasma membrane CFTR intensity is 89% (inactive) and the total CFTR intensity stood at 94%.

As for `O[C@@H](CNC[C@H](O)c1ccccc1)c1ccccc1`, the plasma membrane CFTR intensity was 90% (inactive) and the total CFTR intensity was 84%.

Take `CCC(CO)NCCNC(CC)CO` (stereo unspecified): the plasma membrane CFTR intensity was 86% (inactive) and the total CFTR intensity came out at 88%.

In the case of `O=C(/C=C/c1ccccc1)NCC1(c2ccccc2)CCOCC1`, the plasma membrane CFTR intensity is 87% (inactive) and the total CFTR intensity amounted to 84%.

With `COc1ccc(C(=O)CC2OC(=O)c3c2ccc(OC)c3OC)cc1` (stereo unspecified), the plasma membrane CFTR intensity was 118% (inactive) and the total CFTR intensity was found to be 115%.

Turning to `COc1ccc2c(c1OC)C(=O)NC(C)=C(C(=O)OC(C)(C)C)C2O` (stereo unspecified), the plasma membrane CFTR intensity was 87% (inactive) and the total CFTR intensity is 90%.

Turning to `C=CCNc1nc2c(c(=O)n(C)c(=O)n2C)n1CC(=C)C`, the plasma membrane CFTR intensity was 82% (inactive) and the total CFTR intensity worked out at 80%.

`N#C/C(=C\c1ccc(O)c(O)c1)C(=O)NCCCc1ccccc1`: the plasma membrane CFTR intensity was 78% (inactive) and the total CFTR intensity was 83%.

In the case of `COc1ccc(/C=N\NC(=O)CCc2c(C)n[nH]c2C)c(OC)c1OC`, the plasma membrane CFTR intensity is 82% (inactive) and the total CFTR intensity is 77%.

Regarding `CCOc1ccccc1OCCOc1ccc(F)cc1`, the plasma membrane CFTR intensity was 86% (inactive) and the total CFTR intensity came out at 86%.

As for `CCNC(=O)C(Cc1ccccc1)NC(=O)OCc1ccccc1` (stereo unspecified), the plasma membrane CFTR intensity was 81% (inactive) and the total CFTR intensity came out at 80%.

Take `CC(C)(C)C(=O)NC(=S)NNC(=O)c1ccncc1`: the plasma membrane CFTR intensity is 94% (inactive) and the total CFTR intensity came to 90%.

Regarding `CC(=O)N1c2ccccc2C(C)=CC1(C)C`, the plasma membrane CFTR intensity was 80% (inactive) and the total CFTR intensity is 87%.

With `O=C(NCC1CCCO1)c1ccc(OC2CCN(C(=O)C3CC3)CC2)cc1` (stereo unspecified), the plasma membrane CFTR intensity is 83% (inactive) and the total CFTR intensity is 76%.

For `COc1ccc(OC(C)C(=O)Nc2ccc([N+](=O)[O-])cc2)cc1` (stereo unspecified), the plasma membrane CFTR intensity is 76% (inactive) and the total CFTR intensity is 72%.

Consider `COc1ccc(NC(=O)N2CCCCC2c2cccnc2)cc1` (stereo unspecified), for which the plasma membrane CFTR intensity is 84% (inactive) and the total CFTR intensity stood at 84%.

For `CC(=O)Nc1ccc(S(=O)(=O)c2ccc(N)cc2)cc1`, the plasma membrane CFTR intensity was 97% (inactive) and the total CFTR intensity turned out to be 95%.

As to `Cc1cc(C)cc(Nc2nc3c([nH]2)c(=O)n(C)c(=O)n3C)c1`, the plasma membrane CFTR intensity was 98% (inactive) and the total CFTR intensity came out at 95%.

As for `N/C(=N/OS(=O)(=O)c1ccc([N+](=O)[O-])cc1)c1ccncc1`, the plasma membrane CFTR intensity was 87% (inactive) and the total CFTR intensity was determined as 85%.

For `CC(=O)[C@@]1(O)CC[C@H]2[C@@H]3CCC4=CC(=O)CC[C@]4(C)[C@H]3CC[C@@]21C`, the plasma membrane CFTR intensity is 88% (inactive) and the total CFTR intensity amounted to 89%.

As for `Cc1ccc(N2CCN(C(=S)c3ccc(-c4cccc([N+](=O)[O-])c4)o3)CC2)cc1`, the plasma membrane CFTR intensity is 81% (inactive) and the total CFTR intensity was 80%.

Take `CC(=O)Nc1cc(O)cc(O)c1`: the plasma membrane CFTR intensity was 83% (inactive) and the total CFTR intensity came to 93%.

For the molecule `CCc1cc(=O)oc2cc(C)c(CN3CCCC(C)C3)c(O)c12` (stereo unspecified), the plasma membrane CFTR intensity is 88% (inactive) and the total CFTR intensity amounted to 88%.
